According to PubChem BioAssay AID624297 (National Center for Advancing Translational Sciences (NCATS), 2012):
Values joined by “and” are separate entries in the source; they are usually repeats but may differ in a detail not shown here. Equal entries are not always repeated. The whole screen tested about 340,000 compounds, of which about 6,200 (1.8%) were called active. Roughly 10% stayed inconclusive and do not appear here. Calls come from the whole dose curve; as a rule, active = well fitted activation curve with a large enough effect; inconclusive = small, poorly fitted or top-dose-only effect; inactive = no such curve, though single readings can be large or run the other way. Shown is part of a subset that was picked to be rich in actives. Entries that show only a call come without a potency. A structure can be active in one record and inactive in another.

Test: A quantitative high throughput screen for small molecules that induce DNA re-replication in SW480 colon adenocarcinoma cells. Note: nearly all actives have a fitted effect of over 55% in size.
Details: Hoechst DNA content imaging, 48 h; series mostly up to 46.1 µM
In short: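 Readout is total intensity of Hoechst-stained nuclei, excited at 405 nm and collected at 500-530 nm. Compound treatment lasted 48 hr at 37 C in 5% CO2 before staining.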
Potency is the fitted concentration of half-maximal effect.

Row | SMILES | Potency | re-replication activation
1 | O=C(OCCOc1ccccc1F)c1cc(S(=O)(=O)N2CCOCC2)ccc1F | inactive | 
2 | O=C(Cc1ccc(Br)cc1)N1CCN(c2ccccn2)CC1 | inactive | 
3 | CCCCCCc1ccc(O)cc1O | inactive | 
4 | CN(C(=O)c1cccc(NC(=O)Cc2ccc(NC(=O)C3CCCN(C(=O)C4CCCC4)C3)cc2)c1)C1CCC1 (centres undefined) |  | -19.7% [at 9.22 µM] (inactive)
5 | CCN(CC)C(=O)[C@H]1C[C@H](CC(=O)NCC23CC4CC(CC(C4)C2)C3)C(=O)N2CCc3c([nH]c4cc(CCC(=O)N(C)C)ccc34)[C@]12C |  | 25.4% [at 9.22 µM] (inactive)
6 | COc1cccc(CC(=NO)c2cccc(OC)c2)c1 | inactive | 
7 | c1ccc(-n2nnnc2-c2cccnc2)cc1 | inactive | 
8 | CC(C)(C)OC(=O)CNC(=O)c1[nH]cnc1C(=O)N[C@@H](CCCCN)C(=O)OC(C)(C)C | inactive | 
9 | COc1ccc(C(=O)CC(=O)C(=O)Nc2cc([N+](=O)[O-])ccc2OC)cc1 | inactive | 
10 | Cc1cccn2c(=O)c3cc(C(=O)NCC4CCCO4)c(=N)n(Cc4ccc(F)cc4)c3nc12 (centres undefined) | 8.2 µM (active) | 
11 | COc1cc(S(=O)(=O)N2CCN(C(=O)C3CC3)CC2)ccc1NC(C)=O | inactive | 
12 | COc1cccc(NC(=O)COC(=O)c2ccc3ccccc3n2)c1 | inactive | 
13 | COC(=O)c1ccc(CNC(=O)Cn2cc(C)c(=O)[nH]c2=O)cc1 | inactive | 
14 | CS(=O)(=O)Nc1ccccc1C(=O)OCC(=O)NC1CC1 | inactive | 
15 | Cn1cncc1COC(=O)c1ccc(Cl)cc1 | inactive | 
16 | O=C(Nc1cccc2cccnc12)c1cccc(Cl)c1 | inactive | 
17 | CCC(=O)Nc1sc(C(=O)Nc2ccccc2)c(C)c1C(=O)OC | 20.6 µM (active) | 
18 | O=C(NCCC1CCCCN1S(=O)(=O)c1ccccc1)C(=O)NCC1CCCO1 (centres undefined) | inactive | 
19 | CCc1nc(C)cn1S(=O)(=O)c1cc([N+](=O)[O-])ccc1Cl | 4.11 µM (active) | 
20 | Cc1noc(C)c1C(=O)OC(C)C(=O)Nc1ccc2c(c1)OCO2 (centres undefined) | inactive | 

Row | SMILES | Potency | re-replication activation
21 | Cc1sc2nc(SCCO)n(-c3ccccc3)c(=O)c2c1C | inactive | 
22 | COc1ccc(Nc2oc(-c3ccccc3Cl)nc2C#N)cc1 | 10.3 µM (active) | 
23 | CCOC(=O)c1cccc(NS(=O)(=O)c2c(C(=O)N3CCCCCC3)c(C)n(C)c2C)c1 | inactive | 
24 | CCCNC(=O)CSc1nc(Cc2ccccc2)nc2ccccc12 | 9.2 µM (active) | 
25 | CCOc1cccc(/C=N/N2C(=O)CSC2=S)c1O | inactive | 
26 | Cc1cccc(NC(=O)c2cc([N+](=O)[O-])ccc2N2CCN(C)CC2)c1 | inactive | 
27 | O=C1c2ccccc2C(=O)N1CCCCCCN1C(=O)c2ccccc2C1=O | inactive | 
28 | Cc1noc(C)c1S(=O)(=O)N(C)C[C@H]1Oc2ccc(NC(=O)C3CC3)cc2C(=O)N([C@H](C)CO)C[C@@H]1C | inactive | 
29 | COCCCN1C(=O)C(=O)/C(=C(/O)c2ccc3c(c2)CC(C)O3)C1c1cccnc1 (centres undefined) | inactive | 
30 | COc1ccc(-c2nc3cnccn3c2NC(C)(C)CC(C)(C)C)cc1O | inactive | 
31 | O=C(/C(=C/c1cccc(Cl)c1)c1nc2ccccc2[nH]1)c1ccccc1 | 18.4 µM (active) | 
32 | COc1ccccc1C(=O)NCC(=O)OCC(=O)NNC(=O)c1ccc(Br)cc1 | inactive | 
33 | NCCN1CCN2C(=O)CN(C(=O)c3ccccc3)CC12 (centres undefined) | inactive | 
34 | COC(=O)Cc1csc(/N=C/c2c(O)n(-c3cccc(C(F)(F)F)c3)c(=O)c3ccccc23)n1 | inactive and 11.6 µM (active) | 
35 | C#CCOCCOCCOCCNc1nc(N2CCN(C(=O)[C@H](CCCN=C(N)N)n3cc(C(N)[C@@H](C)CC)nn3)CC2)nc(N2CCN(C(=O)[C@H](CO)n3cc([C@@H](N)C(C)C)nn3)CC2)n1 (some centres undefined) | inactive | 
36 | COC(=O)C1=C(C)N(C)C(=O)NC1c1ccc([N+](=O)[O-])o1 (centres undefined) | 23.1 µM (active) | 
37 | Cc1cc(C(=O)N/N=C/c2ccccn2)c2ccccc2n1 | inactive | 
38 | O=C1C(Cl)=C(Oc2ccccc2)C(=O)c2ccccc21 | 2.06 µM (active) | 
39 | CCC(CO)Oc1cc(NC(=O)c2cccc(F)c2)c2ncn(C(C)C)c2c1 (centres undefined) | inactive | 
40 | C[C@@H]1NS(=O)(=O)c2cc(Cl)ccc2O[C@@H]1c1ccccc1 | inactive | 

Row | SMILES | Potency | re-replication activation
41 | O=C1NCC(=O)N(Cc2ccccc2)/C1=C/c1ccccc1 | inactive | 
42 | Nc1nonc1-n1nnc(C(=O)N/N=C/c2ccccc2O)c1CN1CCCC1 | inactive | 
43 | Cc1cccc(NC(=O)c2ccc([N+](=O)[O-])o2)c1 | 3.66 µM (active) | 
44 | C=CCn1c(SCC(=O)c2c(N)n(C)c(=O)n(C)c2=O)nc2sc(CC)cc2c1=O | inactive | 
45 | C=CC[C@H](CC(=O)OC(C)(C)C)C(=O)OC[C@H]1CCCN1C(=O)[C@H](CC=C)CC(=O)N(CCO)Cc1ccccc1 | inactive | 
46 | CCOC(=O)C1=C(CN2CCc3ccccc32)NC(=O)NC1c1ccc(Cl)cc1 (centres undefined) | 7.31 µM (active) | 
47 | O=C(COC(=O)c1c2c(nc3ccccc13)CCCC2)c1ccc(Br)s1 | inactive | 
48 | COc1ccc(NC(=S)NC2CCS(=O)(=O)C2)cc1 (centres undefined) | inactive | 
49 | O=C(N[C@H]1C/C=C\C(c2cccc(F)c2)N(Cc2ccccc2)C(=O)C1)OCC1c2ccccc2-c2ccccc21 (some centres undefined) | inactive | 
50 | Cc1cc(C)nc(N2CCC(C(=O)Nc3ccc4c(c3)OCCO4)CC2)n1 | inactive | 
51 | O=[N+]([O-])c1ccc(COc2ccccc2CN2CCOCC2)cc1 |  | -7.64% [at 9.22 µM] (inactive)
52 | Cc1ccc(C(=O)NCC(=O)NC2CC2)cc1 | inactive | 
53 | NC(=O)c1ccccc1N(Cc1ccccc1)S(=O)(=O)c1ccccc1 | inactive | 
54 | Nc1ccc2c(c1)C(=Cc1cccnc1)c1ccccc1-2 | inactive | 
55 | C[C@@H]1ON(C)[C@H]2C[C@H]3c4cc(N5CCN(C)CC5)ccc4CCN3C(=O)[C@@H]12 | inactive | 
56 | Cc1ccc(S(=O)(=O)C2(S(=O)(=O)c3ccc(C)cc3)CCCC2)cc1 | 4.47 µM (active) | 
57 | Cc1nc2ccc(N)nc2nc1C | inactive | 
58 | Cc1ccc(C(=O)Nc2ccccc2-c2ccccc2)cc1S(=O)(=O)Nc1ccccc1 | inactive | 
59 | CC(NC(=O)c1ccccc1)C(=O)Nc1ccccc1 (centres undefined) | inactive | 
